The supplement of paper PMC13380429
Values without a mark were called inactive.

What follows are compounds tested on Vero E6 infected with SARS-CoV-2 (assay: SARS-CoV-2 infection rate relative to infected DMSO; higher = more infection, active = 60 or less). Conditions: 24 h.

Row | Structure (SMILES) | SARS-CoV-2 infection rate
1 | CC(=O)N[C@H](Cc1ccc2ccccc2c1)C(=O)N[C@H](Cc1ccc(Cl)cc1)C(=O)N[C@H](Cc1cccnc1)C(=O)N[C@@H](CO)C(=O)N[C@@H](Cc1ccc(NC(=O)[C@@H]2CC(=O)NC(=O)N2)cc1)C(=O)N[C@H](Cc1ccc(NC(N)=O)cc1)C(=O)N[C@@H](CC(C)C)C(=O)N[C@@H](CCCCNC(C)C)C(=O)N1CCC[C@H]1C(=O)N[C@H](C)C(N)=O [degarelix] (10 µM) | 115%
2 | Cn1nnc(-c2ccc(-c3ccc(N4C[C@H](COP(=O)(O)O)OC4=O)cc3F)cn2)n1 [tedizolid-phosphate] (10 µM) | 88%
3 | O=C(CN1CCN(Cc2ccc3c(c2)OCO3)CC1)N1c2ccccc2Sc2ccccc21 [fenoverine] (10 µM) | 110%
4 | CCS(=O)(=O)N1CCC([C@@H](C)n2c(C)c(C(=O)NCc3c(OC)cc(C)[nH]c3=O)c3ccccc32)CC1 (10 µM) | 102%
5 | COc1ccc(C(CN(C)C)C2(O)CCCCC2)cc1 (centres undefined) [venlafaxine] (10 µM) | 110%
6 | CC(=O)N(OCc1ccccc1)[C@@H]1c2cc(C#N)ccc2OC(C)(C)[C@H]1O (10 µM) | 97.5%
7 | O=P(O)(O)CN(CCN(CP(=O)(O)O)CP(=O)(O)O)CP(=O)(O)O (10 µM) | 104%
8 | CN1CCN(C(c2ccccc2)c2ccccc2)CC1 [cyclizine] (10 µM) | 108%
9 | Cc1cc(N)c2ccccc2[n+]1CCCCCCCCCC[n+]1c(C)cc(N)c2ccccc21 [dequalinium] (10 µM) | 94%
10 | OC[C@@H](O)[C@H]1O[C@@H]2O[C@H](C(Cl)(Cl)Cl)O[C@@H]2[C@H]1O [chloralose] (10 µM) | 103%
11 | CCOCCn1c(C2CCN(CCc3ccc(C(C)(C)C(=O)O)cc3)CC2)nc2ccccc21 [bilastine] (10 µM) | 107%
12 | C=C(C)[C@@H]1CC=C(CO)CC1 [perillyl-alcohol] (10 µM) | 100%
13 | Oc1ccc2c3c1O[C@H]1c4[nH]c5ccccc5c4C[C@@]4(O)[C@@H](C2)N(CC2CC2)CC[C@]314 [naltrindole] (10 µM) | 106%
14 | Cc1ccc(S(=O)(=O)NCl)cc1 [chloramine-T] (10 µM) | 104%
15 | CCCCCCCCc1ccc(CCC(N)(CO)CO)cc1 [fingolimod] (10 µM) | 26.5% (active)
16 | O=C1C(Cl)=C(NCCN2CCOCC2)C(=O)c2ncccc21 (0.833333 µM) | 94%
17 | COc1cc2c(cc1Cc1cccc(Cl)c1F)c(=O)c(C(=O)O)cn2[C@H](CO)C(C)C [elvitegravir] (10 µM) | 107%
18 | CCn1c(=O)c(-c2cc[nH]n2)cc2c(C)nc(N)nc21 [voxtalisib] (0.833333 µM) | 109%
19 | O=C(O)c1ccc(N2N=C(Cc3ccccc3)/C(=C\c3ccc(-c4ccccc4F)o3)C2=O)cc1 (10 µM) | 115%
20 | COc1cc(OC)c(/C=C2/C(=O)Nc3ccccc32)c(OC)c1 (10 µM) | 96.5%

Row | Structure (SMILES) | SARS-CoV-2 infection rate
21 | CC(=O)[C@H]1CC[C@H]2[C@@H]3CC[C@H]4C[C@](C)(O)CC[C@]4(C)[C@H]3CC[C@]12C [ganaxolone] (10 µM) | 104%
22 | O=C(NCc1ccc2c(c1)OCO2)c1c(Cl)cccc1Cl [alda-1] (10 µM) | 104%
23 | CN1CCCN(C(c2ccccc2)c2ccc(Cl)cc2)CC1 (centres undefined) [homochlorcyclizine] (10 µM) | 59.5% (active)
24 | CCn1nc(C)c2c1C(c1ccccc1)=NCC(=O)N2 [ripazepam] (10 µM) | 109%
25 | O=C1C=Cc2cc(Br)ccc2C1=O [bonaphthone] (10 µM) | 103%
26 | CN1CCN(c2cc3c(cc2F)c(=O)c(C(=O)O)cn3-c2ccc(F)cc2)CC1 [difloxacin] (10 µM) | 99.5%
27 | CN(C)c1nc(N(C)C)nc(N(C)C)n1 [altretamine] (10 µM) | 114%
28 | Nc1ncnc2[nH]nc(Nc3ccc(F)cc3)c12 (0.833333 µM) | 95.5%
29 | CCNC(=O)/C=C/c1cccc(Br)c1 [cinromide] (10 µM) | 96%
30 | N#CC[C@@H](C1CCCC1)n1cc(-c2ncnc3[nH]ccc23)cn1 [ruxolitinib-(S)] (10 µM) | 105%
31 | CC(C)(C)NCC(O)CSc1nc(-c2ccc(C(N)=O)s2)cs1 (centres undefined) [arotinolol] (10 µM) | 106%
32 | CC(C)(C(=O)NCC(F)(F)C(F)(F)F)C(=O)N[C@@H]1C(=O)Nc2ccccc2-c2ccccc21 (10 µM) | 86%
33 | Nc1ccc([As](=O)(O)O)cc1 [arsanilic-acid] (10 µM) | 103%
34 | C[C@@]1(F)[C@H](O)[C@@H](CO)O[C@H]1n1ccc(N)nc1=O (10 µM) | 104%
35 | O=C(Nc1ccc(Br)cc1)c1cc(Br)cc(Br)c1O [tribomsalan] (10 µM) | 106%
36 | O[C@H]1[C@H](O)[C@@H](O)[C@H](O)[C@@H](O)[C@H]1O [inositol] (10 µM) | 95.5%
37 | CCCC(C)C1(CC)C(=O)NC(=S)NC1=O (centres undefined) [thiopental] (10 µM) | 110%
38 | C[C@@H]1[C@H](O)[C@@H](C)/C=C/C=C/C=C/C=C/C=C/C=C/C=C/[C@H](O[C@@H]2O[C@H](C)[C@@H](O)[C@H](N)[C@@H]2O)C[C@@H]2O[C@](O)(C[C@@H](O)C[C@@H](O)[C@H](O)CC[C@@H](O)C[C@@H](O)CC(=O)O[C@H]1C)C[C@H](O)[C@H]2C(=O)O [amphotericin-b] (10 µM) | 107%
39 | O=C1C(=Cc2cccnc2)C(=O)c2ccccc21 (10 µM) | 99%
